# Apoferritin bind: qHTS Assay for Identification of Novel General Anesthetics. Potency, µM (series often up to 77.5 µM), for the others: top-dose activity change, negative = displacement, most hits filed as inhibitors. Ferritin light chain (Equus caballus), P02791. actives 0.074% (n = 350,000). apoferritin/1-aminoanthracene competitive binding, fluorescence; note: potency is the fitted concentration of half-maximal effect; % is set by controls: 0 for no effect and ±100 for the full control effect; nearly all actives have a fitted effect of over 20% in size
# Target sequence (P02791 2-175 limits assumed): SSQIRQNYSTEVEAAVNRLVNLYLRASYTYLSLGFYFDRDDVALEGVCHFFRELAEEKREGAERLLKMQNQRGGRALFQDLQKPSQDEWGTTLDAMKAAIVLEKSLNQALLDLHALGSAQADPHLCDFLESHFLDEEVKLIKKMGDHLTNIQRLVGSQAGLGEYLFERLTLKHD
#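 Probe: 1-aminoanthracene (50% saturated, PBS). Protein: horse-spleen apoferritin, 10 uM. Incubation: 10 min, room temperature. Detection: 380 nm excitation, 535 nm emission. Analysis: normalized response, four-parameter Hill.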
# A549 viability: Nrf2 qHTS screen for inhibitors: counterscreen for cytotoxicity; A549 ARE-Fluc cells, CellTiter-Fluor viability, 18-24 h; Potency, µM (titrated, usually from 46 µM), for inactives: at the top dose activity change, negative = cytotoxicity, actives largely listed as inhibitors; actives 0.16% (n = 390,000); note: potency is the fitted concentration of half-maximal effect; % is set by controls: 0 for no effect and ±100 for the full control effect
#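 Cytotoxicity counterscreen: CellTiter-Fluor fluorescence was measured in A549 ARE_Fluc cells after 18-24 h of compound exposure in a concentration series. The subsequent BugLite luminescent read reports ARE-luciferase activity.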
# IDH1 R132H inh: qHTS for Inhibitors of mutant isocitrate dehydrogenase 1 (IDH1): qHTS; IDH1-R132H enzyme, NADPH consumption, diaphorase/resazurin fluorescence; Potency, µM (top dose mostly 76.6 µM), without a hit: at the top dose activity change, negative = inhibition, usual class: inhibitors; actives 0.093% (n = 390,000); AID 602179, 2012; note: potency is the fitted concentration of half-maximal effect; % is set by controls: 0 for no effect and ±100 for the full control effect; nearly all actives have a fitted effect of over 65% in size
# Target sequence (O75874 whole entry R132H, stated change not applied): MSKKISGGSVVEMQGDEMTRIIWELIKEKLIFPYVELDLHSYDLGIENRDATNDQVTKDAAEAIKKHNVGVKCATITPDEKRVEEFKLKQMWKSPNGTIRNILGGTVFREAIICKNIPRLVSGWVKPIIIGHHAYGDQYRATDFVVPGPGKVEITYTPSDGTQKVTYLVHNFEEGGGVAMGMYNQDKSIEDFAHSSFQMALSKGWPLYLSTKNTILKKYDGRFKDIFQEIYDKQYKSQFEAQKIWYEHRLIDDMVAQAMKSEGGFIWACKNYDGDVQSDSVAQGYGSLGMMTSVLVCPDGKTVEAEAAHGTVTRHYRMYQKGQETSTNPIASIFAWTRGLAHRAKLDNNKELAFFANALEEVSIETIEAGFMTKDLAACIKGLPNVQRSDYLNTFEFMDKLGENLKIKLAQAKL
#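 IDH1-R132H (0.5 ug/mL) preincubated 30 min with compound, then NADPH (0.016 mM) and alpha-KG (2 mM) added; 80 min at RT, pH 7.5. Remaining NADPH coupled via diaphorase/resazurin to fluorescence (540/590 nm); concentration-response curves normalized to no-enzyme control.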
# Giardia killer: Small Molecules that selectively kill Giardia lamblia: qHTS; activity change, % at 7.66 µM, hits read low; Giardia lamblia trophozoite viability; actives 0.15% (n = 340,000); AID 540267, 2011; in the data active = activity change below about -80%; inconclusive = between about -30% and that limit;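 note: parasites exposed to compound for two days anaerobically before the ATP read; % is set by controls: 0 for no effect and ±100 for the full control effect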
#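 Giardia trophozoites, 100 cells per well, were exposed to compounds for 48 hrs at 37 deg C under anaerobic conditions; viability was then read as ATP content by bioluminescence after 15-30 min at room temperature.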
# Nrf2 inh: Nrf2 qHTS screen for inhibitors | AID 504444, 2011 | Potency, µM (highest dose often 46 µM), inactives show at the top dose activity change, negative = inhibition, actives largely listed as inhibitors | A549 ARE-Fluc reporter, luciferase luminescence, 18-24 h | actives 2.1% (n = 360,000); note: potency is the fitted concentration of half-maximal effect; % is set by controls: 0 for no effect and ±100 for the full control effect; nearly all actives have a fitted effect of over 60% in size
#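 Concentration-response testing used A549 ARE_Fluc cells at 5000 cells/well. Following an 18-24 h compound incubation, viability was read by fluorescence (Ex 405/Em 525) and luciferase output by luminescence.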
# Nrf2 ARE act: qHTS of Nrf2 Activators. AREc32 ARE-luciferase reporter (MCF7-derived line), luminescence, 24 h. Potency, µM (top dose mostly 46.1 µM), for the others: top-dose activation, actives largely listed as activators. actives 0.31% (n = 410,000); note: potency is the fitted concentration of half-maximal effect; % of control where 0% means no effect; nearly all actives have a fitted effect of over 65% in size
#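 Cells of the AREc32 ARE-luciferase line are plated in OPTI-MEM containing 5% FBS and left overnight at 37 deg C. Compounds are pinned in, incubation continues 24 hr, and firefly luciferase signal is then measured.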
# * = called active by the depositor; ? = inconclusive; nt = not tested or not shown; [ ] = dose if it differs, or a comment. Sampled rows, rich in hits. Any-hit rate of the full collection: about 2.3%. Unless noted, calls come from the whole dose curve; as a rule, active = well fitted curve in the direction sought with a large enough effect; inconclusive = small, poorly fitted or top-dose-only effect, or another doubt; inactive = no such curve, though single readings can be large; an effect the other way counts as inactive or inconclusive.
SMILES,Apoferritin bind,A549 viability,IDH1 R132H inh,Giardia killer,Nrf2 inh,Nrf2 ARE act
O=C(CCCN1C(=O)/C(=C/c2ccccc2Cl)SC1=S)NNC(=O)c1cccnc1,-16%,-12%,6%,33,?,11%
CCC(C(=O)NCc1cccc(C)c1)n1nc(C)c2c(C)n(-c3ccccc3)nc2c1=O (configuration not stated),?,-14%,-2%,9,21µM*,0%
COc1ccc(-c2csc(NC(=S)NC(=O)c3ccc4ccccc4c3)n2)cc1OC,2%,-14%,-12%,32,9.2µM*,-1%
O=C(Nc1ccccc1N1CCOCC1)c1cc(-c2ccco2)nc2ccccc12,-15%,-20%,-2%,-12,18µM*,6%
Cc1ccc(C)c(N2CCN(C(=O)c3ccc(CS(=O)Cc4cccc(Cl)c4)o3)CC2)c1 (configuration not stated),-4%,-8%,-2%,-14,18µM*,0%
Cc1cccc(NC(=O)CSc2nc3sc(C)cc3c(=O)n2C)c1,nt,-9%,5%,1,23µM*,6%
CC(C)Nc1cccc(S(=O)(=O)N2CCCN(S(=O)(=O)c3ccc4c(c3)OCCO4)CC2)c1,nt,-3%,nt,nt,?,nt
FC(F)(F)c1cc(-c2ccc(Cl)cc2)nc(NCc2cccnc2)n1,?,6%[1.84 µM],2%,-22,15µM*,3%
COc1ccc(S(=O)(=O)N2CCOCC2)cc1NC(=O)Cc1ccc(F)cc1,nt,nt,10%,nt,nt,0%
COc1cccc(OC)c1C(=O)Nc1cccc(-c2ccc3nncn3n2)c1,-12%,-4%,2%,4,8%,2%
O=c1[nH]c(=S)[nH]c2c1C(c1ccc(F)cc1)OC(CCc1ccccc1)C2 (configuration not stated),nt,nt,nt,nt,nt,0%
COc1cccc(-c2cc(C(=O)Nc3cccnc3Cl)no2)c1,-8%,1%,-5%,-11,25%,-1%
Nc1c(S(=O)(=O)c2cccs2)c2nc3ccccc3nc2n1/N=C/c1cccc(O)c1,-11%,?,-11%,23,26µM*,-1%
COc1ccc(-c2noc(N3CCN(c4cccc(Cl)c4)CC3)n2)cc1OC,5%,-5%,14%,nt,23µM*,0%
Cc1ccc(Cn2ncc3c(N4CCN(c5ccc(C)cc5)CC4)ncnc32)cc1,-8%,-8%,1%,3,?,0%
CN1CCC[C@H]1CCNc1ccc2c(=O)c3ccccc3n(C)c2c1,nt,0%,2%[38.3 µM],-1,13%,28%
Cc1nn(-c2ccc(Cl)c(Cl)c2Cl)c(=O)c2ccccc12,18µM*,?,4%,7,nt,1%
CN1C(=O)c2cccc3c(S(=O)(=O)Nc4cccc(C(=O)O)c4)ccc1c23,1%,-9%,1%,nt,?,0%
Clc1ccc(CSc2nnc(Cn3cnc4ccccc43)o2)cc1,-12%,-14%,11%,10,8.2µM*,-1%
CC(=O)N1c2ccc(S(=O)(=O)NCCC(=O)Nc3ccc(C)cc3Br)cc2CC1C (configuration not stated),-7%,13%,11%,nt,?,6%
Cc1ncc([N+](=O)[O-])n1CCOC(=O)c1cc(Cl)cc(Cl)c1N,2%,0%,8%,-86*,-21%,4%
CCOC(=O)C1=C(CS(=O)(=O)c2ccc(C)cc2)NC(=O)NC1c1ccc(C(C)C)cc1 (configuration not stated),-8%,?,-3%,nt,18µM*,0%
O=C(NCC1CC1)c1ccc2nc(-c3ccoc3)c(-c3ccoc3)nc2c1,nt,2%,nt,-5,-19%,nt
CCc1ccccc1Nc1cc(C(=O)NCCCN(C)C2CCCCC2)c2ccccc2n1,-1%,3%,-3%,nt,20%,2%
COc1ccc(-c2nc3scc(CCNC(=O)Cc4ccc(F)cc4)n3n2)cc1,1%,-2%,-2%,nt,nt,8%
SMILES,Apoferritin bind,A549 viability,IDH1 R132H inh,Giardia killer,Nrf2 inh,Nrf2 ARE act
COc1cc2c(cc1NC(=O)CN(C)Cc1ccc(OC)c(OC)c1)oc1ccccc12,53%,-12%,-22%,25,16µM*,-1%
NC(=O)[C@@H]1CCCN1C(=O)C(Cc1cnc[nH]1)NC(=O)C1CCC(=O)N1 (some centres not stated),6%,nt,nt,nt,nt,nt
NC(=O)c1c(NC(=O)CS(=O)(=O)c2ccc(Cl)cc2)sc2c1CCCC2,12%,6%,12%,nt,nt,2%
O=C(Nc1c(C(=O)N2CCN(c3ccccc3F)CC2)oc2ccccc12)c1ccc(Br)o1,-3%,-9%,-16%,nt,23µM*,1%
Cc1cccc(-n2c(Cc3ccccc3)nnc2SCc2nc(-c3cccs3)no2)c1,-2%,?,9%,nt,?,4%
CC1CC(NC(=O)c2cc3c(=O)n4ccccc4nc3n2C)CC(C)(C)C1 (configuration not stated),36%,16%,7%,6,21µM*,0%
Cn1c(N)c(C(=O)COC(=O)c2cccnc2Cl)c(=O)n(C)c1=O,0%,-1%,1%,8,2%,1%
Cc1ccc(-n2ncc3c(N4CCCCCC4)ncnc32)cc1C,-9%,8%,-11%,nt,nt,-1%
CCN(c1ccccc1)S(=O)(=O)c1cc(C(=O)OCC(=O)c2c(N)n(C)c(=O)n(C)c2=O)ccc1C,nt,?,3%,4,18µM*,3%
COc1ccc(NS(=O)(=O)c2ccc(C)c(C(=O)NC3CCN(Cc4ccccc4)CC3)c2)cc1,-11%,-28%,6%,1,13µM*,2%
Cc1ccc(C(=O)C2CCN(C(=O)c3ccc(C)cc3)CC2)cc1,-11%,-14%,2%,-2,23µM*,0%
COc1ccc(C2=Nn3c(nnc3-c3ccc(OC)c(OC)c3)SC2)c(OC)c1,-21%,-6%,nt,nt,?,nt
CCOC(=O)c1c(C)[nH]c(CCC(=O)Nc2ccc(Cl)cc2C)c1C,1%,12%,-4%,nt,nt,1%
C[C@@H]1CN([C@H](C)CO)C(=O)CCCn2nncc2CO[C@@H]1CN(C)S(=O)(=O)c1ccc(Oc2ccccc2)cc1,nt,nt,4%,nt,nt,0%
Cc1ccc(C)c(Sc2ccc(NC(=O)CCN3C(=O)NC4(CCCC4)C3=O)cc2)c1,nt,-4%,-5%,4,?,-1%
CCc1ccc(-n2nc(C)c3c(C(=O)N4CCN(c5ccccc5)CC4)cc(C)nc32)cc1,-2%,0%,-3%,nt,18µM*,4%
CC(=O)Nc1ccc(S(=O)(=O)N2CCCN(S(=O)(=O)c3ccc4c(c3)OCCO4)CC2)cc1,nt,-10%,nt,nt,?,nt
